Compound activity as filed in PubChem.
Sm TGR block – S. mansoni TGR enzyme inhibition; Q962Y6; Potency, µM (highest dose often 114 µM), for the others: at the highest dose activity change, negative = inhibition, actives largely listed as inhibitors; purified TGR, DTNB reduction, TNB absorbance 405 nm; 3% of 360,000 active; further: nearly all actives have a fitted effect of over 60% in size
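First, TGR (20 nM dispensed) and NADPH were mixed with compound. Second, a 15 min room-temperature incubation followed. Third, further NADPH and then DTNB were added to start the reaction. Finally, TNB absorbance was monitored kinetically.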
AmpC detergent – blocks E. coli AmpC beta-lactamase in detergent assay | AID 485294 | AmpC hydrolysis of nitrocefin, absorbance 480 nm, 0.01% Triton | Potency, µM (titrated, usually from 114 µM), for the others: at the top dose activity change, negative = inhibition, usual class: inhibitors | 0.041% of 370,000 active;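 further: 0% = no-compound wells and -100% = no-enzyme wells; nearly all actives have a fitted effect of over 25% in size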
Target sequence (P00811 whole entry, looked up): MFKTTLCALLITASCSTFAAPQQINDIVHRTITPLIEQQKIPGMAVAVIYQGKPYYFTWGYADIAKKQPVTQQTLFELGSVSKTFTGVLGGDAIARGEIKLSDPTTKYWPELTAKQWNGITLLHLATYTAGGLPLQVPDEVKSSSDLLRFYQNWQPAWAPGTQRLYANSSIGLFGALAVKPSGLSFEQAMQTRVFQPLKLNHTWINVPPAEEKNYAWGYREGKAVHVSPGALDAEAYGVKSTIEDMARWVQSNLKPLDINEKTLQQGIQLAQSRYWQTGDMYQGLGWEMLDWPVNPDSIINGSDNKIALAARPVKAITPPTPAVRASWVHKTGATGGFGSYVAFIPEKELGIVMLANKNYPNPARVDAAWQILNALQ
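AmpC (5.3 nM in the dispensed reagent) in 20 mM phosphate pH 7.0 with 0.01% (detergent screen) or 0.0001% Triton X-100 was preincubated with compounds for 15 min at room temperature. Nitrocefin was then added from an 800 uM solution, and hydrolysis was followed at 480 nm.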
AmpC no deterg – inhibitors of E. coli AmpC beta-lactamase without detergent | AmpC nitrocefin hydrolysis, absorbance 480 nm, 0.0001% Triton | Potency, µM (top dose mostly 57.1 µM), for the others: top-dose activity change, negative = inhibition, hits mostly inhibitors | P00811 | 0.52% of 330,000 active;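 further: plate controls were no compound for no effect and no enzyme for full effect; nearly all actives have a fitted effect of over 20% in size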
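AmpC (5.3 nM in the dispensed reagent) in 20 mM phosphate pH 7.0 with 0.01% (detergent screen) or 0.0001% Triton X-100 was preincubated with compounds for 15 min at room temperature. Nitrocefin was then added from an 800 uM solution, and hydrolysis was followed at 480 nm.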
Active calls of the source: *; u = inconclusive; x = no result shown; [ ] = dose if it differs, or a comment. Only some compounds are listed: those with a hit (about 3.3% of all), similar ones and a draw of the others. The call rests on the fitted dose curve; in most records, active means well fitted curve in the direction sought with a large enough effect; inconclusive means small, poorly fitted or top-dose-only effect, or another doubt; inactive means no such curve, though single readings can be large; an effect the other way counts as inactive or inconclusive. Unless noted, on the % scale 0 is the no-effect control and ±100 the full control effect; potency means the concentration at half of the fitted maximal effect.

SMILES	Sm TGR block	AmpC detergent	AmpC no deterg
COC(CNC(=O)c1ccc(CS(=O)(=O)c2ccccc2)o1)OC	18µM*	2%	-17%
Cc1ccc(/C=C/C(=O)Nc2nccs2)o1	28µM*	-12%	-19%
c1ccc(C[n+]2cccc(-c3ccccc3)c2)cc1	1%	-10%	-18%
O=[N+]([O-])c1ccc(CN2CCN(c3ccccc3Cl)CC2)o1	0%	u	-2%
O=C(N/N=C/c1ccc([N+](=O)[O-])o1)c1cn(-c2ccccc2)nc1-c1ccc(Cl)cc1	-27%	1%	u
O=S(=O)(c1ccc(Cl)cc1)c1nc(-c2ccccc2F)oc1NCc1ccccc1	-3%	10%	x
Cc1ccccc1NC(=O)CSc1nc(-c2ccccc2)cn1-c1ccccc1F	0%	8%	x
CCN(c1ccccc1C)S(=O)(=O)c1nnc(NC(=O)c2ccc(OC)c(OC)c2)s1	-4%	16%	x
COc1ccc(CCNc2ncnc3c2c(-c2ccccc2)cn3-c2cccc(Cl)c2)cc1OC	24%	3%	x
CCCc1nc2cc3c(cc2[nH]1)n(C)c(=O)n3C	22µM*	6%	-9%
CCC(C)N1C(=O)/C(=C\c2ccc(N3CCCCCC3)cc2)C(=O)NC1=S (configuration not stated)	u	-5%	-23%
Cc1cccc(-c2nnn3c2nc(NCc2ccccc2)c2ccccc23)c1	4%	7%	x
CN1CCN(S(=O)(=O)c2ccc(NC(=S)NC(=O)c3ccccc3)cc2)CC1	u	u	17%
NC(=S)N/N=C/c1ccc(-c2cc(Cl)cc(Cl)c2)o1	u	-2%	x
Cc1ccc(C(=O)N2CCN(c3ccccc3)CC2)cc1NC(=O)c1ccco1	-24%	2%	44%
O=C(Cn1nc(CNc2ccc(Br)cc2)[n+]2c1CCCCC2)c1ccc([N+](=O)[O-])cc1	50µM*	-4%	79%
O=C(c1cccc(F)c1)n1nnc2ccccc21	35µM*	u	-21%
O=C(NCc1ccco1)c1cnc2sccn2c1=O	u	u	-7%
CCOC(=O)c1c(Nc2ccc(O)cc2)nnc(-c2ccccc2)c1-c1ccccc1	45µM*	6%	x
CCOc1cc(C2c3c(oc4ccccc4c3=O)C(=O)N2Cc2ccc3c(c2)OCO3)ccc1O (configuration not stated)	-3%	28%	x
N#Cc1cc2c([nH]c1=S)CCCC2	0%	u	-14%
Cc1cc(C)cc(-n2nnc(-c3nc(-c4ccccc4F)no3)c2C)c1	10%	-1%	x
COc1ccc(C(=O)NC(=S)NCc2cccnc2)cc1Br	-35%	0%	-13%[2.29 µM]
CC(=O)Nc1ccc(C(=O)NCCc2ccccc2)cc1	5µM*	-10%	-2%
COC(=O)c1c(N2C(=O)CC(Sc3ncccc3C(=O)O)C2=O)sc(C)c1C (configuration not stated)	20µM*	-7%	12%
SMILES	Sm TGR block	AmpC detergent	AmpC no deterg
CC(=O)Nc1ccc(NC(=O)C2CCCN2C(=O)Nc2ccc(F)cc2)cc1 (configuration not stated)	5%	-2%	-4%
COc1cccc(Nc2cc(N3CCOCC3)c3nonc3c2[N+](=O)[O-])c1	0%	u	-12%
O=S(=O)(CCN1C=CC(C(F)(F)F)=NCC1)c1ccc(Cl)cc1Cl	25µM*	0%	14%
Cc1ccc(C)n1-c1sc2c(c1C(=O)O)CCCC2	0%	u	-44%
COc1ccc(S(=O)(=O)c2nnn(-c3ccc(C(C)C)cc3)c2C)cc1	0%	23%	x
Cc1ccc(C(=O)c2cn(CC(=O)NCc3ccccc3Cl)c3nc(C)ccc3c2=O)cc1	-3%	21%	x
